An excerpt weighted towards active compounds, which were near 13% of everything screened.
Pf growth 96h = P. falciparum growth inhibition at 96 hours; P. falciparum luciferase reporter growth, 96 h; Potency, µM (top dose mostly 28.7 µM), without a hit: at the top dose activity change, negative = inhibition, hits mostly inhibitors; 320,000 compounds, 6.9% hits; AID 504834; further: potency means the concentration at half of the fitted maximal effect
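Parasite growth measured via integrated firefly luciferase reporter in P. falciparum. Infected erythrocytes at 2% hematocrit, 0.05% parasitemia final were treated 96 hours at 37 C under 5% CO2, and luminescence was read.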
HCMV antiviral = human cytomegalovirus inhibition; HFF cells, HCMV-luciferase reporter, 72 h; hits give low values; activity change, negative = inhibition, % at 57.5 µM; 410,000 compounds, 4.5% hits; AID 1259415; in the data active means activity change below about -60%; inconclusive means no clear call, values can overlap the other calls; inactive means above about -39%
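Cell-based, HFFs, 1000 cells/well, 16 h 37C; cpds in DMSO + HCMV-luc, MOI 1 PFU/cell; 72 h 37C; OneGlo luminescence after 5 min RT; norm. to buffer vs Salinomycin 10uM.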
Pf growth 48h = inhibits P. falciparum growth in the first generation, 48 h; P. falciparum luciferase growth in erythrocytes, 48 h; Potency, µM (series often up to 28.7 µM), inactives show at the highest dose activity change, negative = inhibition, hits mostly inhibitors; 310,000 compounds, 5.9% hits; further: potency means the concentration at half of the fitted maximal effect
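Firefly luciferase activity from engineered P. falciparum reports growth; inhibitors lower the luminescent signal. Cultures contained 2% hematocrit erythrocytes at 0.1% final parasitemia.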
HCV inhibitor = inhibitors of hepatitis C virus infection. 340,000 compounds, 3.4% hits. Potency, µM (top dose mostly 41.8 µM), for the others: at the top dose activity change, negative = inhibition, actives largely listed as inhibitors. Huh7.5.1 HCVcc-Cre infection, luciferase reporter, 44 h; further: potency means the concentration at half of the fitted maximal effect
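Whole-lifecycle infectious HCVcc-Cre system; cells 1,000/well, compound then virus (~0.5 moi) added 4 h after plating, 44 h culture. Luciferase read 15 sec following 15 min substrate incubation, room temp.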
An asterisk follows results filed as active; i = inactive; ? = inconclusive; nt = not tested or not shown; [ ] = another dose, or the depositor's remark. Unless noted, the call rests on the fitted dose curve; in most records, active means well fitted inhibition curve with a large enough effect; inconclusive means small, poorly fitted or top-dose-only effect, or another doubt; inactive means no such curve, though single readings can be large or run the other way. On the % scale 0 is the no-effect control and ±100 the full control effect.

SMILES | Pf growth 96h | HCMV antiviral | Pf growth 48h | HCV inhibitor
CCOC(=O)c1c(C)[nH]c(C)c1S(=O)(=O)N1CCCC(C(=O)N2CCN(c3ccc(Cl)cc3)CC2)C1 (configuration not stated) | nt | -23.3 | nt | nt
COc1ccc(CCNC(=O)CCc2cn(Cc3ccc(C)cc3)c3ccccc23)cc1OC | nt | 13.8 | nt | nt
COc1cc([C@@H]2Nc3c(F)cccc3[C@@H]3C=CC[C@@H]32)cc(Br)c1OC | nt | 5.0 | nt | nt
CCCCCNC(=O)C1CCC(Cn2c(=O)c3sccc3n(CC)c2=O)CC1 (configuration not stated) | nt | 6.6 | nt | nt
O=C(CCCN1C(=O)/C(=C/c2cccs2)SC1=S)NNC(=O)c1ccncc1 | -2.0% | ? | -26.3% | -5.3%
CC(=O)NC(c1ccc(Cl)cc1)c1ccc2cccnc2c1O (configuration not stated) | nt | -98.6* | nt | 4.47µM*
Cn1c(CN2CCOCC2)nc2cc(NC(=O)c3ccc(F)cc3)ccc21 | 112.3% | -75.4* | 7.4% | ?
CCCc1c(C)nc2ccccc2c1SCCC#N | ? | -85.4* | ? | ?
COc1ccccc1N(CC(O)Cn1nc(C)cc1C)S(=O)(=O)c1ccccc1 (configuration not stated) | ? | ? | -16.2% | 0.6%
COc1ccc(-c2[nH]ncc2-c2nc(C)cs2)c(O)c1 | 35.5% | -29.7 | 14.6% | 2.3%
OCC1OC(n2ccc3c2ncn2ncnc32)C(O)C1O (configuration not stated) | nt | -94.9* | nt | nt
COc1ccc(CN(CCNC(=O)CCCCC(=O)NCCN(Cc2ccc(OC)cc2)C(C)C)C(C)C)cc1 | nt | ? | nt | 11.2µM*
CCN(CC)c1ccc(NC(=O)CSc2nnc(C)c(=O)[nH]2)cc1 | nt | -0.2 | nt | nt
Cc1cc2c3c(c1)C1(C(=O)N3C(C)(C)CC2C)C(C#N)=C(N)Oc2n[nH]c(C)c21 (configuration not stated) | nt | -26.7 | 11.7µM* | -21.9%
O=C(c1ccc(Cl)cc1)N1CCN(C(=O)C2CCCCC2)CC1 | 5.86µM* | 51.5 | 8.3% | 10.3%
CCCCC[C@H](C)N1C[C@H](COCc2ccccc2)Oc2cc(N3CCC[C@H]3COC)ccc2S1(=O)=O | nt | 0.4 | nt | nt
CCC(NC(=O)c1ccccc1NC(=O)c1ccc(OC)cc1)C(=O)N1CCCC1 (configuration not stated) | -11.8% | ? | 43.6% | 8.7%
Cc1cccc(NC(=O)CSc2nc3ccccc3c(=O)n2C)c1 | ? | ? | 14.7µM* | 10µM*
Cc1ccc2nc(-c3ccc(O)cc3)c(Nc3ccc4c(c3)OCCO4)n2c1 | ? | 60.5 | nt | -26.4%
CCc1nonc1NC(=O)COc1cc(C)c(Cl)c(C)c1 | 10.8% | ? | ? | 2.1%
Cc1ccc(S(=O)(=O)N(C)c2cc(S(=O)(=O)N3CCOCC3)c(C)cc2C)cc1 | ? | -8.0 | -17.0% | -25.5%
N#Cc1cc2sc3nc4ccccc4n3c2cc1C#N | nt | nt | -1.2% | 7.3%
COc1cccc(N2CCN(S(=O)(=O)c3ccc(-c4cc(C(F)(F)F)on4)s3)CC2)c1 | nt | 18.8 | nt | nt
O=C(c1ccncc1)N1N=C(c2ccc(Br)cc2)CC1c1ccccc1O (configuration not stated) | ? | 0.8 | ? | ?
CC(C)Oc1ccc(S(=O)(=O)N2CCOCC2)cc1NC(=O)c1cc([N+](=O)[O-])ccc1N1CCOCC1 | 11.7µM* | -4.6 | 13.1µM* | ?
SMILES | Pf growth 96h | HCMV antiviral | Pf growth 48h | HCV inhibitor
CC(=O)c1ccc2c(c1)C1C(Cl)C(Sc3ccccc3[N+](=O)[O-])CC1C(C(=O)O)N2 (configuration not stated) | 2.62µM* | -16.8 | -23.2% | 35.5µM*
Cc1cc2ccccc2n1CCNC(=O)c1cc(C(F)(F)F)cc(C(F)(F)F)c1 | nt | 4.6 | nt | nt
CCSc1nc2c(c(=O)n1-c1ccc(F)cc1)SCC2 | 2.94µM* | -22.1 | ? | -7.3%
OCC1(CC2CCCCO2)CCN(C/C=C/c2ccccc2)CC1 (configuration not stated) | -14.8% | -17.2 | 5.22µM* | -0.9%
COc1ccccc1CNc1nc(NCc2ccccc2SC)c2sccc2n1 | nt | -77.4* | nt | nt
CC(=O)c1ccc2noc(-c3ccccc3)c2c1 | 262.5% | -27.3 | -22.5% | ?
CCOc1ccc(CCNC(=O)c2nnc(Cc3ccc(Cl)cc3Cl)o2)cc1OCC | nt | -3.2 | nt | nt
O=C1c2ccccc2C(=O)c2ccccc21 | 15.1µM* | nt | ? | nt
Cc1ccc(S(=O)(=O)N2C3CCCCC3O[C@H]2CC(=O)c2cccs2)cc1 (some centres not stated) | nt | 18.5 | nt | nt
Cc1nn(-c2ccccc2)c(C)c1NC(=O)COC(=O)c1cc([N+](=O)[O-])ccc1NCCO | 0.6% | -20.7 | ? | 22.4µM*
O=C(Nc1nc(-c2ccc(F)cc2)cs1)C1CCN(C(=O)c2ccc(F)cc2)CC1 | 6.57µM* | -79.9* | ? | ?
C=C(C)COc1ccc(-c2[nH]ncc2-c2ccc(Br)cc2)c(O)c1 | 1.65µM* | -94.3* | 3.7µM* | ?
CCOc1ccccc1NC(=O)c1nn(-c2ccc(OC)cc2)c(=O)c2c1c1ccccc1n2C | nt | 1.5 | nt | nt
CCOc1ccc(-c2[nH]ncc2Oc2ccccc2OC)c(O)c1 | nt | ? | 8.28µM* | -26.1%
CC(NC(=O)c1cc(S(=O)(=O)N2CCOCC2)ccc1F)c1ccc(-n2ccnc2)cc1 (configuration not stated) | 9.28µM* | -10.2 | -22.3% | ?
Cc1ccccc1S(=O)(=O)Cc1ccc(C(=O)NCCCN2CCCC(C)C2)o1 (configuration not stated) | 2.33µM* | -16.5 | -2.1% | 6.0%
COc1cc2c(cc1OC)CN(Cc1ccc(C)s1)CC2 | 4.2% | -95.1* | nt | 11.3%
CC(C)(C)Nc1nc(N2CCCC2)nc(N2CCCC2)n1 | -13.7% | -36.4 | ? | ?
COc1cc(Nc2nc3c(S(=O)(=O)c4ccc(C)c(C)c4)nnn3c3ccsc23)cc(OC)c1 | nt | -31.5 | nt | nt
COc1ccc(CC(=O)Nc2ccncc2Cl)cc1 | ? | -92.4* | -16.4% | 6.31µM*
CCOc1ccccc1NC(=O)c1sc2ncn(CC(=O)N3CCOCC3)c(=O)c2c1C | 6.1% | 6.8 | 7.6% | 1.0%
CC(C)/C=C/CN1CCCC(N2CCN(c3cccc(Cl)c3)CC2)C1 (configuration not stated) | 77.5% | 0.6 | ? | -18.0%
O=C(NCCc1ccccn1)C1CCCN(S(=O)(=O)Cc2ccccc2)C1 (configuration not stated) | 3.7µM* | 16.2 | nt | 17.9%
CCOc1ccc(CNCc2c(C(=O)O)n(Cc3ccccc3C)c3cc(OC)ccc23)cc1OC | nt | -1.1 | nt | nt
CC(C)c1ccc(OCc2nc(-c3ccccn3)no2)c(Br)c1 | 48.5% | 117.9 | 163.9% | 12.6µM*
SMILES | Pf growth 96h | HCMV antiviral | Pf growth 48h | HCV inhibitor
COc1ccccc1CNCC(O)Cn1c2ccccc2c2ccccc21 (configuration not stated) | 2.08µM* | -99.2* | 1.47µM* | 11.2µM*
CCc1ccc(-n2nc3cc(C)c(N)cc3n2)cc1 | 13.1µM* | 101.8 | 183.8% | -17.5%
CCc1nnc(SCc2ccc(F)cc2Cl)c2cc3sc(C)cc3n12 | nt | -4.5 | nt | nt
CCCOc1cccc(C(=O)Nc2cccc(-c3nc4ncccc4o3)c2C)c1 | nt | -13.9 | nt | nt
O=C(NCc1ccc2c(c1)OCO2)c1ccc(-n2cnnn2)cc1 | 1.65µM* | 12.2 | 13.4% | -23.8%
Oc1cccc(C(O)CNCc2ccc(-c3ccccc3)cc2)c1 (configuration not stated) | 4.9% | -61.9* | -27.9% | ?
CCOC(=O)c1c(NC(C)=O)sc2c(O)c(CN3CCN(CC)CC3)ccc12 | -16.9% | -8.6 | 10.4µM* | -24.9%
O=C(C1CCCCN1S(=O)(=O)c1ccccc1)N1CCN(C(c2ccccc2)c2ccccc2)CC1 (configuration not stated) | 1.85µM* | 31.6 | 1.85µM* | 12.6µM*
O=C(Cn1c(-c2cccs2)cc2cc(F)ccc21)NCCc1ccc(Cl)cc1 | nt | -19.8 | nt | nt
Cc1cccc(-c2cnn(-c3cccc([N+](=O)[O-])c3)c2N)c1 | 96.5% | ? | 40.3% | -17.8%
